Experimental data as given in publication PMC5540273 (PLoS ONE, 2017).

These molecules were tested on ROCK2.
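Note: kd values determined as follow-up on hits from a single-replicate KINOMEscan panel screen.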

Row | SMILES | Kd [nM]
1 | CC1=C(C(=O)Nc2cc3cn[nH]c3cc2F)C(c2ccc(C(F)(F)F)cc2)CC(=O)N1 (stereo not drawn) [GSK429286] | 2.7
2 | O=S(=O)(c1ccc(-c2ccnc3[nH]ccc23)cc1)N1CCCC1 [GSK846226] | 350
3 | CSc1nn2c(=O)cc(N3CCOCC3)nc2n1Cc1cccc(C(F)(F)F)c1C [GSK2363608] | 82

What follows are molecules tested on T1, RSK4(Kin.Dom.2-C-terminal).
T1 construct: gene RPS6KA6

Row | SMILES | Kd [nM]
4 | CS(=O)(=O)c1ccc(-c2c(-c3ncn[nH]3)sc(N3CCOCC3)c2C#N)cc1 | > 10000
5 | Fc1cc(Cl)ccc1Nc1ccnc2cc(I)ccc12 [GW551191] | 730
6 | Fc1cc(Cl)ccc1Nc1ccnc2cc(-c3ccc(CN4CCCCC4)o3)ccc12 [GW560116] | 670

These molecules were tested on SLK.

Row | SMILES | Kd [nM]
7 | Cc1ccccc1-n1cnc2c(N)ncnc21 [SKF-97510] | > 10000
8 | CN(C)CCN(C)C(=O)c1cc(-c2ccncc2)c(-c2ccc(Cl)c(O)c2)o1.Cl.Cl [SB-710397] | 3600
9 | COc1cc2ncn(-c3cc(OCC4CCCO4)c(C(N)=O)s3)c2cc1OC (stereo not drawn) [GSK204607] | > 10000

Each molecule was assayed on TGFBR1.

Row | SMILES | Kd [nM]
10 | Cl.c1ccc(-c2n[nH]cc2-c2ccnc(-c3ccc(CN4CCOCC4)cc3)c2)nc1 [GW776245] | 150
11 | Cc1ccc(-c2cc(-c3c[nH]nc3-c3ccccn3)ccn2)cc1 [GW684088] | 260
12 | Cc1cccc(-c2nc(C)cc(Nc3ccncc3)n2)n1 [GSK257997] | 200

These molecules were tested on TGFBR2.

Row | SMILES | Kd [nM]
13 | Cl.c1ccc(-c2n[nH]cc2-c2ccnc(-c3ccc(CN4CCOCC4)cc3)c2)nc1 [GW776245] | 210
14 | Cc1cccc(-c2nc(Nc3ccncc3)c3ccccc3n2)n1 [GW855857] | 290
15 | Cc1csc(-c2nc(Nc3ccncc3)c3ccccc3n2)n1 [GW869640] | 250
